Measured values as given in the OligoGym collection.

How the values were obtained:
Assay in all cases: pooled miR-30 sensor sort-seq; sequence = guide strand
Settings in all cases: shRNA
ATP10B = target: ATP10B
ATHL1 = target: ATHL1
ATOX1 = target: ATOX1
ATG16L1 = target: ATG16L1
ATP6V0A4 = target: ATP6V0A4
AVPR1B = target: AVPR1B
BBC3 = target: BBC3
BCL7A = target: BCL7A
C10orf27 = target: C10orf27
C10orf129 = target: C10orf129
C11orf49 = target: C11orf49
BZW1 = target: BZW1
C14orf149 = target: C14orf149
C14orf105 = target: C14orf105
C14orf109 = target: C14orf109
Further: reference of the scale not given here.

TTGACTATCATACTCTTCTGGA
sensor-assay potency score (higher = more potent) (ATP10B): 0.0435

TACCTTGATCTTGTCAGCCACC
sensor-assay potency score (higher = more potent) (ATHL1): -0.985

TCCAAGCTTATTGAGGACCCGA
sensor-assay potency score (higher = more potent) (ATOX1): -0.663

TACACAGAGTTGTTGACCCCTG
sensor-assay potency score (higher = more potent) (ATHL1): -0.218

TCCACAGTGAGTGACTCGGTGG
sensor-assay potency score (higher = more potent) (ATHL1): -1.15

TTCAATGCAGACCTTCTTGTTG
sensor-assay potency score (higher = more potent) (ATOX1): -0.466

TTTGTCCACACTGACAACGTGC
sensor-assay potency score (higher = more potent) (ATG16L1): -0.838

TCGAGCTGTGACCTCCACGGTC
sensor-assay potency score (higher = more potent) (ATHL1): -1.01

TTGTTGGGCAGGTCAATGTCAT
sensor-assay potency score (higher = more potent) (ATOX1): -0.613

AGTCTTTCCTGTTTTCTTCAGG
sensor-assay potency score (higher = more potent) (ATOX1): -1.75

TCAATGTCATACTTAACTCCTC
sensor-assay potency score (higher = more potent) (ATOX1): -0.482

TTCTTCAGGGTTGCAAGCAGAG
sensor-assay potency score (higher = more potent) (ATOX1): -0.987

TTGCAAAATCATTTGAAGCTGC
sensor-assay potency score (higher = more potent) (ATG16L1): 0.00437

AAGCAGAGTGTCCATGCTGTGC
sensor-assay potency score (higher = more potent) (ATOX1): -1.19

TCGAAATAGCTGCAGGTCCTGG
sensor-assay potency score (higher = more potent) (ATHL1): -1.24

TCAAAGGGTACCTTGATCTTGT
sensor-assay potency score (higher = more potent) (ATHL1): 0.372

TTGGTGTACACAGAGTTGTTGA
sensor-assay potency score (higher = more potent) (ATHL1): -0.594

ATGTCATACTTAACTCCTCCAA
sensor-assay potency score (higher = more potent) (ATOX1): -0.956

TCAGATTCAATGCAGACCTTCT
sensor-assay potency score (higher = more potent) (ATOX1): -0.2

TTTTTGGCAAAGCTGCACCTGA
sensor-assay potency score (higher = more potent) (ATHL1): -0.809

TTTTCTTCAGGGTTGCAAGCAG
sensor-assay potency score (higher = more potent) (ATOX1): 0.404

TTGTAGCTGATTGTCATTCCAT
sensor-assay potency score (higher = more potent) (ATG16L1): -0.0295

TACTTAACTCCTCCAAGCTTAT
sensor-assay potency score (higher = more potent) (ATOX1): -1.31

TAAATCTCCAGATTTTTCCTGC
sensor-assay potency score (higher = more potent) (ATHL1): 0.146

AACTCCTCCAAGCTTATTGAGG
sensor-assay potency score (higher = more potent) (ATOX1): -1.32

TGTCATACTTAACTCCTCCAAG
sensor-assay potency score (higher = more potent) (ATOX1): -0.838

TTGTTCTGGAACTCAACCCAGT
sensor-assay potency score (higher = more potent) (ATP6V0A4): -0.422

TAAGTGCAGCACGAACAGGTGC
sensor-assay potency score (higher = more potent) (AVPR1B): -0.436

TTGTACAGGACCCTCCAGGGTG
sensor-assay potency score (higher = more potent) (BBC3): -1.05

TGCTCCTCTTGTCTCCGCCGCT
sensor-assay potency score (higher = more potent) (BBC3): -1.11

TAACACACAACTCAAAGGGAGT
sensor-assay potency score (higher = more potent) (BCL7A): -1.29

TATCGTTACATAGAGAAGTGGG
sensor-assay potency score (higher = more potent) (BCL7A): 0.305

TTTAGTAAGAGTTTTCACGGTA
sensor-assay potency score (higher = more potent) (C10orf27): 0.259

TGACACAGAAACACACAGGCTC
sensor-assay potency score (higher = more potent) (C10orf129): 0.78

TTGGCTAATATCTTCCCTGTTT
sensor-assay potency score (higher = more potent) (C11orf49): -0.438

TGTAGGTCTGCTTTGGAGGGGC
sensor-assay potency score (higher = more potent) (C10orf129): -0.275

TCGTCCATGAGCACAATCCTGG
sensor-assay potency score (higher = more potent) (C11orf49): -1.16

TTTCTGAGTGAGCTCCAGCGGG
sensor-assay potency score (higher = more potent) (C11orf49): -0.907

TACATCTCTGGATTTGCAGATA
sensor-assay potency score (higher = more potent) (C10orf129): -0.615

TAATACAGTCTTGAAACTGAGT
sensor-assay potency score (higher = more potent) (BZW1): -0.709

TCTTGAAATCCAACCACCCATC
sensor-assay potency score (higher = more potent) (C10orf129): -1.29

ATAGCTCTTATCTGACACCAGG
sensor-assay potency score (higher = more potent) (C10orf129): -1.02

TTCATGGTCAGCAAATCGCCAT
sensor-assay potency score (higher = more potent) (C11orf49): -0.72

TAACACTAGGGTAAACCCCTGG
sensor-assay potency score (higher = more potent) (C11orf49): -0.37

AAATATTCAGTGAAGAACCTGG
sensor-assay potency score (higher = more potent) (C11orf49): 0.285

TTCTTCTTCAGCATTTTTGAGC
sensor-assay potency score (higher = more potent) (BZW1): -0.679

TTGGATGTGGGTCACGTGCTGG
sensor-assay potency score (higher = more potent) (C10orf27): -0.839

TTCGATGTCTTCTTCTCTGTGT
sensor-assay potency score (higher = more potent) (C10orf27): 0.791

TTCTCCAACAGGCCACAGCGGT
sensor-assay potency score (higher = more potent) (C11orf49): -1.61

TGATATCTTCGTTTTCTTCGGG
sensor-assay potency score (higher = more potent) (C10orf27): 0.224

ATATCTTCGTTTTCTTCGGGGA
sensor-assay potency score (higher = more potent) (C10orf27): -0.103

TTATCCATGCTGACTTTCCGAA
sensor-assay potency score (higher = more potent) (BZW1): -0.947

TAGCTCTTATCTGACACCAGGA
sensor-assay potency score (higher = more potent) (C10orf129): -0.145

TTAGCTATTAGACACAAAGGGG
sensor-assay potency score (higher = more potent) (C11orf49): -0.469

TTCTTCTCTGTGTTCTGGCTTG
sensor-assay potency score (higher = more potent) (C10orf27): -0.353

AACTTCTTGAAATCCAACCACC
sensor-assay potency score (higher = more potent) (C10orf129): -1.25

TAAAAGGTGATATCTTCGTTTT
sensor-assay potency score (higher = more potent) (C10orf27): -1.08

TTCTTGAAATCCAACCACCCAT
sensor-assay potency score (higher = more potent) (C10orf129): -0.764

TTGTGAAGTGTTCAACACTTTG
sensor-assay potency score (higher = more potent) (BZW1): -1.21

TTTTGTAAAAGGTGATATCTTC
sensor-assay potency score (higher = more potent) (C10orf27): -0.0398

TTTAGAACAGTCTCAGGGCAGA
sensor-assay potency score (higher = more potent) (C10orf129): -0.497

TTATCTGACACCAGGAGCTTGG
sensor-assay potency score (higher = more potent) (C10orf129): -0.78

TCGAAATCCACAATCCCTGGGA
sensor-assay potency score (higher = more potent) (C10orf27): 0.448

AATAATACAGTCTTGAAACTGA
sensor-assay potency score (higher = more potent) (BZW1): 0.296

ATACTGGGAATACTCGACCATT
sensor-assay potency score (higher = more potent) (C10orf129): -1.34

TATCTTCGTTTTCTTCGGGGAT
sensor-assay potency score (higher = more potent) (C10orf27): -0.791

AACTTGAATCAACTTCTTGAAA
sensor-assay potency score (higher = more potent) (C10orf129): -1.71

TTTTCTAGTTTTAAAACGCTGG
sensor-assay potency score (higher = more potent) (BZW1): -0.34

TTCTGAGTGAGCTCCAGCGGGA
sensor-assay potency score (higher = more potent) (C11orf49): -1.01

TTTCACATGTTTGTTTAGCTAT
sensor-assay potency score (higher = more potent) (C11orf49): -0.281

TTTCGCTTTTTGTAAAAGGTGA
sensor-assay potency score (higher = more potent) (C10orf27): -0.648

TTCTTCTCCAGTTTCAGCTCAG
sensor-assay potency score (higher = more potent) (C10orf27): -0.249

TTTTGCAAGTGAAATCATCTTC
sensor-assay potency score (higher = more potent) (C11orf49): 0.664

TAGCTATTAGACACAAAGGGGT
sensor-assay potency score (higher = more potent) (C11orf49): -0.34

TATAAGCATCTTTTCCATCTGT
sensor-assay potency score (higher = more potent) (C14orf149): 0.316

TTGCTTATTAATTCTTGCCTCT
sensor-assay potency score (higher = more potent) (C14orf105): -0.134

TTAAAGAGTCACTCAGCTCTGA
sensor-assay potency score (higher = more potent) (C14orf109): 0.487

TTGCTTTGTGCATTGTCCTGGC
sensor-assay potency score (higher = more potent) (C14orf105): 0.239

ATGCTCTGTGCAATGGTCCCGA
sensor-assay potency score (higher = more potent) (C14orf109): -0.872

AAAATAACTGTCCACACCCAAA
sensor-assay potency score (higher = more potent) (C14orf109): -1.6

TTTGCTTATTAATTCTTGCCTC
sensor-assay potency score (higher = more potent) (C14orf105): 0.114

TTGCAAATAACTGCCAAGCATA
sensor-assay potency score (higher = more potent) (C14orf109): -1.38

TTGAATGCAAAGTCCACACGGC
sensor-assay potency score (higher = more potent) (C14orf105): 0.351

TAAAATCACCACATTTCGCTTC
sensor-assay potency score (higher = more potent) (C14orf149): 0.352
